# Test results published in PubChem BioAssay AID1508602 (The Scripps Research Institute Molecular Screening Center, 2020).
# Hit rate of the full screen: of about 650,000 compounds, about 6,800 (1%) were called active. The sample holds actives, similar compounds and a random draw of the others, so the mix is not that of the screen. Unmarked numbers belong to inactive results. No stated cut-off is given here; in the data, active means activation above about 4.9%; inactive means the rest.
# Target: G-protein coupled receptor 151 (Homo sapiens) (UniProt Q8TDV0)
# Sequence (Q8TDV0 whole entry, looked up): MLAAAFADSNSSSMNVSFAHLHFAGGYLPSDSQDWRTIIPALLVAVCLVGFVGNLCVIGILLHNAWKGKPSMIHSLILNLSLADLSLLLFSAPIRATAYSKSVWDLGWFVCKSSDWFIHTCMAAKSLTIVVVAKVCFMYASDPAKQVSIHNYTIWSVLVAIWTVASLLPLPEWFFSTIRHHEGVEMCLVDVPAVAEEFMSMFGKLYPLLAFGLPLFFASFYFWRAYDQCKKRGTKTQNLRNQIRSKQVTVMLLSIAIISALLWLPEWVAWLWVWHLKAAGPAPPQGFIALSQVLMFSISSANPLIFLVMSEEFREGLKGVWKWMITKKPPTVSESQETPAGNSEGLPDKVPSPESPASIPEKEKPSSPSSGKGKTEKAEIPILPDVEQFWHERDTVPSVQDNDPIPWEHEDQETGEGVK
# Test: activators of human GPR151, primary screen, cell-based, PathHunter beta-arrestin, luminescence (AID 1508602);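 further: 0% = median of compound wells and 100% = cells with positive control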
# Conditions: PathHunter beta-arrestin GPR151 cells, at 11.2 µM, stronger effect = higher value
row,SMILES,activation
1,C=CCn1c(SCC(=O)N2c3ccccc3CC2C)nc2sc(C)c(C)c2c1=O (stereo unspecified),0.176%
2,Cc1ccc(N2C(=O)CC(N3CCC(Cc4ccccc4)CC3)C2=O)cc1Cl (stereo unspecified),-0.328%
3,CCCCCC(=O)N/N=C(/C)c1ccc(O)cc1O,7.91% (active)
4,Cc1ccc2nc(/C(C#N)=C/c3ccccc3F)[nH]c2c1,-0.301%
5,CN(CC(=O)Nc1cccc2c1CCCC2)S(=O)(=O)c1ccc(Cl)cc1,5.67% (active)
6,CN1C(=O)c2ccc(N3C(=O)c4cccc([N+](=O)[O-])c4C3=O)cc2C1=O,5.16% (active)
7,COc1cccc(-c2nnc(N)s2)c1,-0.725%
8,CCC(Cc1ccccc1)NC(=O)c1ccco1 (stereo unspecified),0.495%
9,O=S(=O)(NCC(c1cccnc1)N1CCN(c2ccccc2)CC1)c1ccc(F)cc1 (stereo unspecified),-1.39%
10,CSc1ncc(C(=O)Nc2ccc(F)cc2C)c(C)n1,-0.309%
11,CCOc1ccc(N2C(=O)C3C4c5ccccc5C(C(C)O)(c5ccccc54)C3C2=O)cc1 (stereo unspecified),4.96% (active)
12,N#Cc1cccc(S(=O)(=O)Nc2cccc(Br)c2)c1,0.99%
13,c1ccc(N2CCN(c3ccccn3)CC2)nc1,-0.177%
14,Cc1ccc(CS(=O)(=O)CC2Nc3ccc(C(=O)NC4CCCC4)cc3NC2=O)cc1 (stereo unspecified),-0.216%
15,Cc1ccc(C(=O)COc2ccc(C#N)cc2)c(C)c1,0.546%
16,COC(=O)CSc1nc2sc3c(c2c(=O)n1C1CCCCC1)CC(C)(C)OC3,-0.897%
17,c1ccc(CNc2nc(Nc3ccc(N4CCOCC4)cc3)nc3c2ncn3-c2ccccc2)cc1,1.12%
18,CC(Oc1cccc(Cl)c1)C(=O)O/N=C(\N)c1ccncc1 (stereo unspecified),-0.652%
19,O=C(Cc1coc2ccc3ccccc3c12)NCc1cccnc1,1.97%
20,Cc1cnc(C(=O)N2CCc3ccc(NC(=O)Cc4ccccc4F)cc3C2)cn1,1.39%
21,CCCN(CCC)C(=O)c1cc2cccc(OC)c2oc1=O,2.62%
22,CC(=O)C1=C(c2ccc(C(C)(C)C)cc2)N(C(C)=O)n2cnnc2S1,0.857%
23,CC1(c2ccc3ccccc3c2)NC(=O)N(CC(N)=O)C1=O (stereo unspecified),-0.0365%
24,Cc1cccc(CN[C@H]2C[C@H]3C(=O)N[C@@H](CC(C)C)C(=O)N3C2)c1,1.59%
25,COc1cccc(C=O)c1OC(=O)c1ccc(Cl)c([N+](=O)[O-])c1,1.65%
26,COc1ccc(C(=O)NNC(=O)c2cccc(Cl)c2)cc1OC,1.28%
